Rows were chosen to be rich in hits. Some 1.9% of all compounds tested hit in one or more screens of this group.
GRK2 aptamer HTS – human GRK2 inhibition via aptamer displacement; AID 488847; bead flow cytometry, FAM-aptamer displacement from GRK2; actives 0.59% (n = 330,000); P25098; inhibition of aptamer binding, % at 10 µM;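 active = inhibition of aptamer binding above 40%, roughly 3 SD of noise, on plates passing a quality check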;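 note: median bead fluorescence of bound FAM aptamer so fluorescent compounds give negative values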
Target sequence (P25098 whole entry, looked up): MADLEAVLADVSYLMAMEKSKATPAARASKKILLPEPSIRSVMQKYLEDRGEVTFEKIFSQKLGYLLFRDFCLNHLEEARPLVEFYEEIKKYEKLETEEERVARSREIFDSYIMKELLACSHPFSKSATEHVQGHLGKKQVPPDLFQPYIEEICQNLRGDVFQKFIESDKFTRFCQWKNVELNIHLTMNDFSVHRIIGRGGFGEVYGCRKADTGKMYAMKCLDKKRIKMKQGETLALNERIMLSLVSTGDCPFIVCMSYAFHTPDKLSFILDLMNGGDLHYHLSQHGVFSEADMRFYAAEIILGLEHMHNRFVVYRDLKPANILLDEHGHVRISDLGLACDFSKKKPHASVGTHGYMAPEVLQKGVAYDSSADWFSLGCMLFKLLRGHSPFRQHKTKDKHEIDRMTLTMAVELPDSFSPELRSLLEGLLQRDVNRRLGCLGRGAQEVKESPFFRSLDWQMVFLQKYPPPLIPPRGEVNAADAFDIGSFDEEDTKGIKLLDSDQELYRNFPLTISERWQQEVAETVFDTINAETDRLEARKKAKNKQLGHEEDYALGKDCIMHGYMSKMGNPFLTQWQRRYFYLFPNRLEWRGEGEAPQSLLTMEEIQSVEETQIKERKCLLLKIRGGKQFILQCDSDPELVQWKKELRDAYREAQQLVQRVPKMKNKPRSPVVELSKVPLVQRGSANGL
PERK inh – human PERK inhibition, primary cell-based screen | CHO PERK-DD fusion, SEAP luminescence translation reporter | inhibition, % at 5.6 µM | actives 0.17% (n = 220,000) | Q9NZJ5;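 active = inhibition above the mean inhibition of all tested compounds plus 3 SD, set separately per screening campaign, cut at about 2.9% in these data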;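 note: PERK kinase domain activated by AP20187 dimerizer at 100 nM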
MLLE-PAM2 inh – inhibitors of microRNA-mediated deadenylation, human PABP1 MLLE binding. GST-MLLE / FITC-PAM2 fluorescence polarization. inhibition, % at 20 µM. actives 0.36% (n = 360,000); in the data active = inhibition above about 35%, passing the limit was not always enough
PABP FP inh – blocks human PABP binding to poly(A) RNA | inhibition, % at 35 µM | AID 2014 | fluorescence polarization | actives 1% (n = 290,000) | P11940;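 note: calls also rest on retests at 20 µM and on dose response follow-up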
eIF4H FP inh – inhibitors of RNA binding by human eIF4H. Q15056. actives 0.94% (n = 290,000). inhibition, % at 35 µM. eIF4H fluorescence polarization binding assay;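 note: calls also rest on retests at 20 µM and on dose response follow-up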
Hits are given with their value; . = inactive; ? = inconclusive; / = not tested or not shown; + = active, no number. Unless noted, the rule behind the calls is not given here.

SMILES	GRK2 aptamer HTS	PERK inh	MLLE-PAM2 inh	PABP FP inh	eIF4H FP inh
O=C(Nc1cccs1)Nc1c(F)c(F)cc(F)c1F	.	.	.	2.5	69.4
O=C(COC(=O)c1ccc(F)cc1)NC1CC1	.	/	.	/	/
CN(C)CCCNc1ncnc2sc(-c3ccccc3)cc12	.	.	.	.	.
O=C1N=C2SCCN2/C1=C\c1ccccc1Cl	.	.	39.4	.	.
COc1cc(OC)c(NC(=O)c2ccc3c(SCC(=O)O)c4c(nc3c2)CCCC4)cc1Cl	.	.	.	11.7	80.8
c1ccc2c(c1)CCCN2c1nc2ccccc2n2cnnc12	.	.	.	82.4	80.4
COc1ccc(Cl)cc1NC(=O)CN1CCc2ccccc21	.	.	.	.	.
COc1ccc(C(=O)CCN2CCCC(C)C2)cc1 (stereo not given)	.	/	41	.	.
CN(/N=C/c1c[nH]c2ccccc12)c1cnn(-c2ccc(F)c(Cl)c2)c(=O)c1Cl	.	.	.	70	78
CCSc1nc2sc3c(c2c(=O)[nH]1)CCc1ccccc1-3	.	.	.	.	.
COc1ccc(C)cc1NC(=O)c1cc(C2CC2)nc2c1c(C)nn2C1CCS(=O)(=O)C1 (stereo not given)	/	/	.	/	/
COc1ccc(/C=C/C(=O)N[C@@H](C)C(=O)O)cc1	.	3.4	.	.	.
O=C(CN1CCOCC1)Nc1ncc(Br)cc1Br	.	3.2	.	.	.
CN(CC(=O)NC(=O)NCc1ccco1)Cc1nc2ccccc2c(=O)[nH]1	.	.	.	41.3	69.2
CCC(C)Sc1ccc([C@@H]2[C@H]3C(=O)N(CC)C(=O)[C@H]3[C@]3(C(=O)OC)CCCN23)cc1OC (stereo not given in full)	.	/	.	/	/
CCN(C(=O)COC(=O)c1cc(-c2ccc3cc(OC)ccc3c2)nc2ccccc12)C1CCS(=O)(=O)C1 (stereo not given)	.	.	/	.	.
O=C(N/N=C/c1ccccn1)c1ccc(NC(=O)c2cccc([N+](=O)[O-])c2)cc1	.	.	.	+	74.7
COc1ccc(/C=C(/NC(=O)c2ccc(Br)o2)C(=O)Nc2cccc(C(=O)O)c2)cc1	/	/	.	/	/
c1coc(-c2nc(-c3ccco3)c(-c3ccco3)nc2-c2ccco2)c1	.	.	.	94	85
Cc1ccc(SCCc2ccc(C)nc2)cc1	.	.	.	.	.
C=CCCC(=O)N1C[C@@H](CO)[C@@H](NC)C[C@H]1c1ccccc1Br	/	/	.	/	/
COc1ccc(/C=N/N2CCN(Cc3ccc(C)cc3)CC2)cc1Br	.	/	.	.	.
COc1ccc2nc(-c3ccco3)c(-c3ccco3)nc2c1	.	.	40	87	98
C/C(=N\NC(=O)CCC(=O)Nc1ccccc1)c1cccs1	.	.	.	.	1.1
O=[N+]([O-])c1c(NCc2ccco2)ccc2nonc12	.	.	.	81.0	123.0
SMILES	GRK2 aptamer HTS	PERK inh	MLLE-PAM2 inh	PABP FP inh	eIF4H FP inh
Cc1cc(C)cc(-n2c(C)cc(/C=N\NC(=O)COc3cccc4cccnc34)c2C)c1	.	.	.	.	.
O=c1c2cc(N3CCOCC3)ccc2[nH]c(=S)n1Cc1ccco1	.	/	.	57	91
COc1cc2oc(=O)cc(-c3ccc(-c4ccc(CO)cc4)cc3)c2c(OC)c1OC	.	/	.	/	/
Oc1ccccc1OCc1nc2ccccc2s1	.	.	.	.	.
COc1ccc2cc(C(c3nnnn3C3CCCC3)N3CCc4ccccc4C3)c(=O)[nH]c2c1 (stereo not given)	.	.	40.8	.	.
Nc1nc(-c2ccc(Cl)cc2)nn1C(=O)c1cccs1	.	.	.	50.6	?
COc1cc2[nH]c(=S)n(Cc3ccco3)c(=O)c2cc1OC	.	.	.	23	52
CCOC(=O)C1=C(C)N=c2s/c(=C/c3ccc(OCC(=O)O)cc3)c(=O)n2C1c1ccc(SC)cc1 (stereo not given)	.	/	.	43.2	62.9
CCn1c(=N)c(S(=O)(=O)c2ccc(Cl)cc2)cc2c(=O)n3ccccc3nc21	.	.	/	104.8	83.1
COc1ccc(Br)cc1C1NC(=O)c2c(sc3c2CCN(C)C3)N1 (stereo not given)	/	/	.	63.7	99.6
CC1CCN(CCNC(=S)Nc2ccc(Cl)cc2)CC1	.	.	.	.	.
Cc1sc(NC(=O)CCCC(=O)O)c(C(N)=O)c1-c1ccccc1	.	.	35.2	.	.
CC(=O)C1=C(C)Nc2ncnn2C1c1cccc(Br)c1 (stereo not given)	.	/	.	.	.
CCc1ccc(/C=N/n2c(C)cc(C)c(C#N)c2=O)cc1	.	.	.	.	.

High-throughput results (PubChem BioAssay)
